KKLEB tox – reduces viability of KKLEB cystic fibrosis airway cells; KKLEB CF airway cells viability, ATPlite luminescence, overnight; stronger effect = lower value; cells stimulated with P. aeruginosa culture filtrate; 360,000 compounds, 0.36% hits; activity change (cytotoxicity), % at 5 µM;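 active means corrected activity change at or below -50% at 5 µM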
HIF-2a inh – blocks HIF-2a reporter activity; 786-0 RCC cells HIF-2a reporter, luciferase luminescence, overnight; inhibition, % at 18.8 µM; 360,000 compounds, 0.72% hits;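 active means inhibition of the luminescence signal of 40% or more relative to plate controls, in a single-dose primary screen at 18.75 µM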
Peg3 promoter – reduces Peg3 promoter-driven luciferase expression in HeLa; HeLa PEG-Prom luciferase reporter, luminescence, overnight; inhibition, % at 20 µM; 360,000 compounds, 1.7% hits;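 active means inhibition of at least 50% at 20 µM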
MITF TRPM1 inh – MITF TRPM1 promoter inhibition in SK-MEL-5 cells. SK-MEL-5 TRPM1 promoter luciferase, 24 h. 330,000 compounds, 0.83% hits. inhibition, % at 12.5 µM;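 active means mean inhibition across replicates of 60% or more, whatever share of single replicates reaches that level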
Shn3 inh set2 – inhibitors of Schnurri-3 3'UTR reporter in osteoblasts; Clone20 osteoblast Shn3 3'UTR firefly luciferase, 24 h; inhibition, % at 12.5 µM; 360,000 compounds, 0.52% hits;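 active means mean inhibition of at least 75% with every replicate also reaching 75%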;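 further: 0% = median of neutral control wells and 100% = pilot-screen positive control compound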
CF NFkB inh – blocks PAF-induced NF-kB reporter in cystic fibrosis cells. AID 588850. KKLEB NF-kB-GFP reporter, GFP fluorescence overnight. inhibition, % at 5 µM. 360,000 compounds, 0.86% hits;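 active means at least 50% inhibition at 5 µM, scaled per plate between neutral and stimulator controls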;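 further: PAF is a Pseudomonas aeruginosa culture filtrate used as stimulus; plate controls were PAF-stimulated DMSO wells for no effect and unstimulated DMSO wells for full effect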
Numbers without * were called inactive. The list is not random: actives were taken first. Their share in the collection is about 2.8%.

Results for O=C(NCc1nc(-c2ccc(C(F)(F)F)cc2)no1)Nc1ccc(F)cc1F ?
KKLEB tox: 6.0; HIF-2a inh: 11.2; Peg3 promoter: 10.2; MITF TRPM1 inh: 3.5; CF NFkB inh: 1.7

What do the screens show for `Cc1nnc(NC(=O)CS(=O)(=O)Cc2ccccc2)s1`?
KKLEB tox: 6.6; HIF-2a inh: 11.7; Peg3 promoter: 39.6; MITF TRPM1 inh: -3.0; Shn3 inh set2: 3.7; CF NFkB inh: 6.3

How did CNc1ccc(Br)cc(C(=O)/C=C/c2cccc(Cl)c2Cl)c1=O do in these assays?
KKLEB tox: -20.1; HIF-2a inh: 13.4; Peg3 promoter: 105.6*; MITF TRPM1 inh: 80.6*; Shn3 inh set2: -1.2; CF NFkB inh: 46.0

What do the screens show for `O=C(CCC(=O)c1cccs1)NCc1ccccc1Cl`?
KKLEB tox: -2.0; HIF-2a inh: -53.3; Peg3 promoter: -17.8; MITF TRPM1 inh: -19.9; Shn3 inh set2: 0.9; CF NFkB inh: -15.4

What do the screens show for `CCCCCCC[C@@H](C/C=C/CCC(=O)N(C)C/C(=C/Cl)C/C(=C\C(=O)N1CC(OC)=CC1=O)OC)OC`?
KKLEB tox: -60.8*; HIF-2a inh: 8.5; Peg3 promoter: 40.8; MITF TRPM1 inh: 75.0*; Shn3 inh set2: 81.5; CF NFkB inh: 54.4*

Results for CN(C)N=Nc1ccc(-c2cn(Cc3ccccc3)cn2)cc1 ?
KKLEB tox: -1.2; HIF-2a inh: -237.5; Peg3 promoter: -200.2; MITF TRPM1 inh: -26.0; Shn3 inh set2: -19.6; CF NFkB inh: -14.6

What do the screens show for `N#Cc1nc(-c2ccc(OCc3ccc(Cl)cc3)cc2)oc1N1CCOCC1`?
KKLEB tox: -7.3; HIF-2a inh: -47.6; Peg3 promoter: 56.0*; MITF TRPM1 inh: 22.3; Shn3 inh set2: -4.6; CF NFkB inh: -5.1

What do the screens show for `Cc1ccc(-c2onc(C)c2C)cc1S(=O)(=O)N1CCOc2ccccc21`?
KKLEB tox: -5.9; HIF-2a inh: 14.2; Peg3 promoter: 52.0*; MITF TRPM1 inh: 11.0; Shn3 inh set2: 55.4; CF NFkB inh: -3.8

Results for COc1ccc(NC(=S)N(CCN(C)C)C(C)c2ccncc2)cc1Cl (stereo not given) ?
KKLEB tox: 4.7; HIF-2a inh: 2.7; Peg3 promoter: 54.3*; MITF TRPM1 inh: -5.0; Shn3 inh set2: 45.9; CF NFkB inh: -6.6

What do the screens show for `N/C(=N\OCc1ccc([N+](=O)[O-])cc1)c1ccccn1`?
MITF TRPM1 inh: 73.1*

Results for CC1=NN(c2ccc(C(=O)O)cc2)C(=O)/C1=C/c1ccc(-c2ccccc2F)o1 ?
KKLEB tox: -1.2; HIF-2a inh: -4.8; Peg3 promoter: 28.1; MITF TRPM1 inh: 3.8; Shn3 inh set2: -17.1; CF NFkB inh: -5.2

What do the screens show for `CSCCC(NS(=O)(=O)c1ccc2c(c1)OCCO2)C(=O)N(C)Cc1ccc(C)cc1` (stereo not given)?
KKLEB tox: -12.6; HIF-2a inh: 14.3; Peg3 promoter: 18.4; MITF TRPM1 inh: 9.2; Shn3 inh set2: 13.9; CF NFkB inh: 6.3

How did COc1cc(NC(=O)CSc2ncnc3c2cnn3Cc2ccccc2)cc(OC)c1 do in these assays?
KKLEB tox: -14.3; HIF-2a inh: 20.8; Peg3 promoter: 21.2; MITF TRPM1 inh: 0.5; Shn3 inh set2: 12.1; CF NFkB inh: 18.2

Results for O=C(N/N=C/c1sc(=O)n(Cc2ccc(Br)cc2)c1Cl)c1ccco1 ?
KKLEB tox: -75.2*; HIF-2a inh: 34.0; Peg3 promoter: 83.5*; MITF TRPM1 inh: 38.0; Shn3 inh set2: 76.1; CF NFkB inh: 64.5*

How did C=C[C@@H]1c2cc(C)ccc2N(S(=O)(=O)c2ccc(C)cc2)[C@H](c2ccccc2C(F)(F)F)C1(C#N)C#N do in these assays?
KKLEB tox: 10.9; HIF-2a inh: 13.2; Peg3 promoter: 16.8; Shn3 inh set2: 39.3; CF NFkB inh: 4.0

What do the screens show for `Cc1nn(-c2ccccc2)c(C)c1C(=O)OC(C)C(=O)NC1CCCCC1` (stereo not given)?
KKLEB tox: 23.9; HIF-2a inh: 16.1; Peg3 promoter: 11.9; MITF TRPM1 inh: 10.8; Shn3 inh set2: 83.2*; CF NFkB inh: -4.0

How did Fc1cccc(CCN2CCNC[C@@H]2Cc2ccccc2)c1 do in these assays?
KKLEB tox: -9.3; HIF-2a inh: 3.5; Peg3 promoter: -0.6; MITF TRPM1 inh: 1.7; Shn3 inh set2: -17.5; CF NFkB inh: -12.0

What do the screens show for `Cc1ccccc1-n1ncc2c([N+](=O)[O-])cc([N+](=O)[O-])cc21`?
KKLEB tox: -17.9; HIF-2a inh: -90.7; Peg3 promoter: -142.0; MITF TRPM1 inh: 67.0*; Shn3 inh set2: -3.8; CF NFkB inh: 6.3

Results for COc1ccc(/C=C\C(=O)NCC(=O)N/N=C/c2cccc(OC)c2O)cc1 ?
KKLEB tox: -14.6; HIF-2a inh: 5.8; Peg3 promoter: 37.2; MITF TRPM1 inh: 17.4; Shn3 inh set2: 24.6; CF NFkB inh: -0.9

Results for CC[n+]1c(C)sc2cc(C)ccc21 ?
KKLEB tox: 21.3; HIF-2a inh: 10.5; Peg3 promoter: 9.9; MITF TRPM1 inh: -10.4; Shn3 inh set2: 1.4; CF NFkB inh: -5.6

What do the screens show for `CCCCOCCCNC(=O)C[C@@H]1C[C@@]2(C(=O)OCC)CCCC=C2N(Cc2ccc3c(c2)OCO3)C1=O`?
HIF-2a inh: 12.5

Results for CCOC(=O)c1cc(C)sc1NC(=O)C(c1ccccc1)c1ccccc1 ?
KKLEB tox: -20.8; HIF-2a inh: 11.7; Peg3 promoter: 19.2; MITF TRPM1 inh: -1.0; Shn3 inh set2: 18.1; CF NFkB inh: 24.0

Results for COCCn1c(SCC(=O)Nc2ccccc2OC)nc2c([nH]c3ccccc32)c1=O ?
KKLEB tox: 0.8; HIF-2a inh: 30.9; Peg3 promoter: 24.1; MITF TRPM1 inh: 24.4; Shn3 inh set2: 22.7; CF NFkB inh: -6.9

What do the screens show for `O=C(Nc1cc(Cl)cc(Cl)c1)c1ccc(Cn2c(=O)[nH]c3ccsc3c2=O)cc1`?
KKLEB tox: -50.2*; HIF-2a inh: 0.3; Peg3 promoter: 30.4; Shn3 inh set2: 60.2; CF NFkB inh: 54.5*

What do the screens show for `CCCCC1CCC(C(=O)N(CCCC)c2c(N)n(CCCC)c(=O)[nH]c2=O)CC1` (stereo not given)?
KKLEB tox: -7.0; HIF-2a inh: 18.5; Peg3 promoter: 21.3; MITF TRPM1 inh: 91.1*; Shn3 inh set2: 69.4; CF NFkB inh: 12.8

Results for Cc1csc(SC(C)C(=O)NCC2CCCO2)n1 (stereo not given) ?
KKLEB tox: -9.0; HIF-2a inh: 1.1; Peg3 promoter: -8.6; MITF TRPM1 inh: 6.2; Shn3 inh set2: -0.4; CF NFkB inh: 5.3

What do the screens show for `N#CC(C#N)=NNc1ccc(S(=O)(=O)N2CCCCC2)cc1`?
KKLEB tox: -16.6; HIF-2a inh: 9.7; Peg3 promoter: 9.9; MITF TRPM1 inh: 5.0; Shn3 inh set2: 4.6; CF NFkB inh: 71.0*
